Here are results for 20 molecules from PubChem BioAssay.

Unmarked numbers belong to inactive results. For some of these results: Entries with a potency or affinity are not part of this list. Activity calls are given as the source filed them. Unless noted, how the calls were made is not given here.

Experiment [1] is described as follows: antimalarial activity against Dd2 strain (AID 2302;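 active means growth inhibition above 50% at the single 2 µM test dose, taken to imply half-maximal potency below 2 µM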;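 further: 0% = DMSO untreated growth and 100% = chloroquine plus artemisinin killed control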). To be noted: P. falciparum Dd2 in RBCs, LDH growth readout, 72 h; at 2 µM; stronger effect = higher value.
Experiment [2] can be described thus: HepG2 cytotoxicity, primary screen, cytotoxicity control for P. falciparum antimalarial project, cell-based, ATP luminescence (AID 2303;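 active means inhibition above 50%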;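 further: 0% = DMSO wells and 100% = digitonin-killed cells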). To be noted: HepG2 viability, 24-48 h, at 10 µM, stronger effect = higher value.
Experiment [3] addresses L-lactate dehydrogenase (Plasmodium falciparum (isolate CDC / Honduras)) (UniProt Q27743). Description: PfLDH activity inhibition – cell lysate, 3D7 strain, counter-screen for P. falciparum growth inhibition project (AID 2304).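 Further: 0% = vehicle and 100% = reference inhibitor.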 The note with it: P. falciparum 3D7 crude extract, LDH APAD/NBT absorbance; at 2 µM; stronger effect = higher value.
Experiment [4] is described as follows: inhibition of 3D7 malaria parasite growth – strain 3D7 (AID 2306).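 Further: 0% = DMSO wells and 100% = chloroquine plus artemisinin control wells.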 The note with it: P. falciparum 3D7 erythrocytic growth, LDH absorbance, 72 h; at 2 µM; stronger effect = higher value.
For experiment [5], the target named is Calcium-dependent protein kinase 1 (Plasmodium falciparum (isolate 3D7)) (UniProt P62344). Description: PfCDPK1 kinase inhibitors, biochemical, TCAMS library (AID 1159585; cut-off not given, nearly all actives have IC50 up to about 0.98 µM;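 further: inhibitors leave more ATP so luminescence rises with inhibition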). The note with it: recombinant PfCDPK1, Kinase-Glo ATP depletion luminescence.
Chain of Calcium-dependent protein kinase 1 (Plasmodium falciparum (isolate 3D7)) (P62344 whole entry, looked up): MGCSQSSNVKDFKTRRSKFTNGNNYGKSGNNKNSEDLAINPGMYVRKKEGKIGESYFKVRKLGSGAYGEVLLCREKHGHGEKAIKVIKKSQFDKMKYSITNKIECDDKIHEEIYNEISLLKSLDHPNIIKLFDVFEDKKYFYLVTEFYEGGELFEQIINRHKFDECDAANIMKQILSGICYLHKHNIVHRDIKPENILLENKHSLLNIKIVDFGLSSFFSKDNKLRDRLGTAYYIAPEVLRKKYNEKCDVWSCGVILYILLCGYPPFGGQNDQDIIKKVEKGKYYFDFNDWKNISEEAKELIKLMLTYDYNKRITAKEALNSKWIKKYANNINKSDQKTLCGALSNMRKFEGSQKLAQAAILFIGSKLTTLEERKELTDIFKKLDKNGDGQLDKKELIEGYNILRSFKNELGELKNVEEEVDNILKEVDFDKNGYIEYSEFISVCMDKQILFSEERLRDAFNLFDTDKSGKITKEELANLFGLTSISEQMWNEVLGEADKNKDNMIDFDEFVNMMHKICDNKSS
Experiment [6] deals with Plasmodium falciparum protein kinase 6 (PK6, PF3D7_1337100) (UniProt Q8IDW1). Description: PfPK6 kinase inhibitors, biochemical, TCAMS library (AID 1159586). To be noted: recombinant PfPK6, Kinase-Glo ATP depletion luminescence.
Chain of Plasmodium falciparum protein kinase 6 (PK6, PF3D7_1337100) (Q8IDW1 1-305): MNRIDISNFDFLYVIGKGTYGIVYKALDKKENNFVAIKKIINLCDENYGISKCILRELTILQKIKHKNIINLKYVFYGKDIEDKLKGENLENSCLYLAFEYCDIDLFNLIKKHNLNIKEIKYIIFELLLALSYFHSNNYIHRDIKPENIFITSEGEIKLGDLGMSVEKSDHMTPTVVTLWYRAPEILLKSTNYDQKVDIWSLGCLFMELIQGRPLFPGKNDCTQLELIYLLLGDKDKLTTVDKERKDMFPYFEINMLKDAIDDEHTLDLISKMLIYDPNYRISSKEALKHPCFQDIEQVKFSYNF
The target in experiment [7] is Protein kinase 7 (PK7), Plasmodium falciparum 3D7 (PF3D7_0213400) (UniProt Q7YTF7). Description: inhibition of Plasmodium PK7 catalytic activity – biochemical, TCAMS antimalarial set, Kinase-Glo luminescence (AID 1159587). The note with it: recombinant PfPK7, Kinase-Glo ATP depletion luminescence.
Chain of Protein kinase 7 (PK7), Plasmodium falciparum 3D7 (PF3D7_0213400) (Q7YTF7 1-343): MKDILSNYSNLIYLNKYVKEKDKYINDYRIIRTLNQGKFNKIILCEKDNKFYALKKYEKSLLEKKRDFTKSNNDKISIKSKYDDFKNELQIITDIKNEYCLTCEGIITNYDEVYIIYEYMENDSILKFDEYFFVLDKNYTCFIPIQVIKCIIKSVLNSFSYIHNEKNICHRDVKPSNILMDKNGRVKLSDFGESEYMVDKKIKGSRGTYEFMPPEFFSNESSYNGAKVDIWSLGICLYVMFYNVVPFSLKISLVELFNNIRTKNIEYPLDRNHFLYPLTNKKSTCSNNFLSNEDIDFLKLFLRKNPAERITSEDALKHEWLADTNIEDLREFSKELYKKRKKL
The target in experiment [8] is Calcium-dependent protein kinase 4 (Plasmodium falciparum (isolate 3D7)) (UniProt Q8IBS5). Description: PfCDPK4 kinase inhibitors, biochemical, TCAMS library (AID 1159588; cut-off not given, nearly all actives have IC50 up to about 0.91 µM). To be noted: recombinant PfCDPK4, Kinase-Glo ATP depletion luminescence.
Chain of Calcium-dependent protein kinase 4 (Plasmodium falciparum (isolate 3D7)) (Q8IBS5 whole entry, looked up): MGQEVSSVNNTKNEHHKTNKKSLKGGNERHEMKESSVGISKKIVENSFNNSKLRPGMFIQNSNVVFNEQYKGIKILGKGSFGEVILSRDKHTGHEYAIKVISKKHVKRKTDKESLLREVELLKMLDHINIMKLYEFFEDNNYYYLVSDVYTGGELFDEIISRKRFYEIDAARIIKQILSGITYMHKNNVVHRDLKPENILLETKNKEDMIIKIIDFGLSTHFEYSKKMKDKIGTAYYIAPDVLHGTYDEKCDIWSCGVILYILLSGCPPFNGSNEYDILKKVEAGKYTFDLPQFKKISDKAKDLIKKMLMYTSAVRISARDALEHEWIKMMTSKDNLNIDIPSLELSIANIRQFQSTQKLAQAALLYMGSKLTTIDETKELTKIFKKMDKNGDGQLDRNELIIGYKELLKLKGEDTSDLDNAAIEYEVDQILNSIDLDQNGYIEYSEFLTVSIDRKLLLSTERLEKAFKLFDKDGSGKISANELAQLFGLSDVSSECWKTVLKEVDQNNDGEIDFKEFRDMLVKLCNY

Chain of L-lactate dehydrogenase (Plasmodium falciparum (isolate CDC / Honduras)) (Q27743 whole entry, looked up): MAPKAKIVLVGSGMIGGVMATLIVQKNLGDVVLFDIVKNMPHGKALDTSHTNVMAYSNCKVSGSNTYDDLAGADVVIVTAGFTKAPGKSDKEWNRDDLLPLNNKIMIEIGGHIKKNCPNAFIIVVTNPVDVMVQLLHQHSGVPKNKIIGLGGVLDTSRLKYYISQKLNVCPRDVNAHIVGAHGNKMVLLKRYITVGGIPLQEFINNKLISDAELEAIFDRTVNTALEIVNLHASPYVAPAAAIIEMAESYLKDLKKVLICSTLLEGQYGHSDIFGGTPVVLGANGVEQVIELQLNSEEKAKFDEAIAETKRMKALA

As to `COc1ccc(NC(=O)c2ccc(Br)c(C)c2)cc1N1CCN(CCCc2c[nH]c3ccccc23)CC1`, the growth inhibition in experiment [1] was 64% (active); in experiment [4] it was 102% (active). Further, the inhibition in experiment [2] was 21%; in experiment [3], 0%. The result in experiment [5], in experiment [6], in experiment [7] and in experiment [8] was inactive.

`CCOC(=O)[C@H](Cc1cccc2ccccc12)NC(=O)[C@H](CCC(=O)OC(C)(C)C)NC(=O)c1ccc(N(C)Cc2cnc3nc(N)nc(N)c3n2)cc1`: the growth inhibition was 96% (active) in experiment [1] and 93% (active) in experiment [4]. The inhibition in experiment [2] is 66% (active); in experiment [3], -2%. Further, the result in experiment [5], in experiment [6], in experiment [7] and in experiment [8] was inactive.

On to `CCCCCCCCN1CCCN(C(=O)c2cccc(NC(=O)Nc3ccc4ccccc4c3)c2)CC1`, for which the growth inhibition in experiment [1] was 39%; in experiment [4], 97% (active). Further, the inhibition in experiment [2] is 39%; in experiment [3] it was 1%. Also, the outcome in experiment [5], in experiment [6], in experiment [7] and in experiment [8] was inactive.

Consider `CCN(CCCN1CCCCC1)c1cc(C)nc(Nc2ccc(C)cc2Cl)n1`, for which the results for the growth inhibition in experiment [1] and in experiment [4] were 25% and 93% (active), respectively. Moreover, the values for the inhibition in experiment [2] and in experiment [3] were 44% and 1%, respectively. Besides, the outcome in experiment [5], in experiment [6], in experiment [7] and in experiment [8] was inactive.

With `N#CC(c1cccc(Cl)c1)c1ccc2c(C(F)(F)F)cc(C(F)(F)F)nc2n1` (stereo not given), the growth inhibition in experiment [1] was 97% (active); in experiment [4], 96% (active). Further, the inhibition in experiment [2] is 52% (active); in experiment [3] it was 4%. The result in experiment [5], in experiment [6], in experiment [7] and in experiment [8] was inactive.

On to `Cc1ccc(NC(=O)c2ccc(CN3CCCN(CC4CCCCC4)CC3)cc2)cc1F`, for which the growth inhibition in experiment [1] was 61% (active); in experiment [4], 92% (active). In addition, the inhibition was 51% (active) in experiment [2] and -2% in experiment [3]. Moreover, the result in experiment [5], in experiment [6], in experiment [7] and in experiment [8] was inactive.

As to `CC=CCON1C(N)=NC(N)=NC1(C)C`, the growth inhibition in experiment [1] is 1%; in experiment [4], 94% (active). Further, the inhibition is 57% (active) in experiment [2] and 5% in experiment [3]. The result in experiment [5], in experiment [6], in experiment [7] and in experiment [8] was inactive.

Take `O=C(O)c1cc(OCC(O)COc2ccc(O)c(C(=O)O)c2)ccc1O`: the growth inhibition in experiment [1] was 6%; in experiment [4] it was 99% (active). For the same molecule, the values for the inhibition in experiment [2] and in experiment [3] were 9% and 5%, respectively. In addition, the result in experiment [5], in experiment [6], in experiment [7] and in experiment [8] was inactive.

Consider `Cc1cccc(CN2CCC(Oc3ccc(NC(=O)c4cccs4)cc3Cl)CC2)n1`, for which the growth inhibition is 88% (active) in experiment [1] and 86% (active) in experiment [4]. The inhibition in experiment [2] is 27%; in experiment [3] it was 7%. Also, the result in experiment [5], in experiment [6], in experiment [7] and in experiment [8] was inactive.

For `Cc1cc(CN2CC[C@H](NC(=O)c3ccc(Cl)c(Cl)c3)C2)ccc1OC1CCN(C)C1` (stereo not given in full), the growth inhibition in experiment [1] was 24%; in experiment [4], 101% (active). Further, the inhibition in experiment [2] was 71% (active); in experiment [3], -3%. The result in experiment [5], in experiment [6], in experiment [7] and in experiment [8] was inactive.

Regarding `CC[C@H](C)CNC(=O)c1ccnc(-c2ccc(CN3CCC(N4CCCC4)CC3)cc2)c1`, the growth inhibition was 84% (active) in experiment [1] and 99% (active) in experiment [4]. For the same molecule, the inhibition was 13% in experiment [2] and -2% in experiment [3]. For the same molecule, the outcome in experiment [5], in experiment [6], in experiment [7] and in experiment [8] was inactive.

Turning to `CCOc1cccc(C(=O)Nc2cccc(CN3CCCN(Cc4ccc(O)cc4)CC3)c2)c1`, the growth inhibition in experiment [1] was 31%; in experiment [4], 91% (active). In addition, the inhibition was 23% in experiment [2] and 1% in experiment [3]. Moreover, the outcome in experiment [5], in experiment [6], in experiment [7] and in experiment [8] was inactive.

Consider `Cc1sc(NC(=O)Cc2cccc(C(F)(F)F)c2)nc1-c1cccc(Cl)c1`, for which the growth inhibition in experiment [1] is 95% (active); in experiment [4], 101% (active). Moreover, the figures for the inhibition in experiment [2] and in experiment [3] were 15% and -3%, respectively. Besides, the outcome in experiment [5], in experiment [6], in experiment [7] and in experiment [8] was inactive.

`CC(C)(C)SCC(O)Cn1c2ccc(Br)cc2c2cc(Br)ccc21` (stereo not given): the growth inhibition was 79% (active) in experiment [1] and 87% (active) in experiment [4]. Also, the inhibition in experiment [2] was 4%; in experiment [3] it was 1%. In addition, the outcome in experiment [5], in experiment [6], in experiment [7] and in experiment [8] was inactive.

`Cc1cccc(OCC2CCN(c3ncc(C(=O)NC4CC4)cc3Cl)CC2)c1`: the growth inhibition in experiment [1] is 78% (active); in experiment [4] it was 90% (active). Also, the inhibition in experiment [2] was -4%; in experiment [3], -2%. Moreover, the result in experiment [5], in experiment [6], in experiment [7] and in experiment [8] was inactive.

Consider `CCOC(=O)c1[nH]c(-c2cc(Cl)nc(Cl)c2)nc1NC(=S)NCCCN1CCOCC1`, for which the growth inhibition is 71% (active) in experiment [1] and 89% (active) in experiment [4]. In addition, the results for the inhibition in experiment [2] and in experiment [3] were 13% and 3%, respectively. Also, the outcome in experiment [5], in experiment [6], in experiment [7] and in experiment [8] was inactive.

`CC1SC(=S)NC1C(=O)O` (stereo not given): the values for the growth inhibition in experiment [1] and in experiment [4] were -1% and 94% (active), respectively. In addition, the inhibition in experiment [2] was 3%; in experiment [3], 0%. Besides, the result in experiment [5], in experiment [6], in experiment [7] and in experiment [8] was inactive.

Turning to `Cc1cc(NCCc2cccc(F)c2)nc(/N=C(\N)Nc2cccc(C(F)(F)F)c2)n1`, the growth inhibition in experiment [1] is 99% (active); in experiment [4], 102% (active). For the same molecule, the inhibition in experiment [2] is 42%; in experiment [3] it was -1%. For the same molecule, the outcome in experiment [5], in experiment [6], in experiment [7] and in experiment [8] was inactive.

As for `Cc1ccc(C)c(-n2c(SCC(=O)Nc3ccc(C(N)=O)cc3)nnc2-c2cccc(Cl)c2)c1`, the growth inhibition in experiment [1] was 91% (active); in experiment [4] it was 92% (active). Moreover, the inhibition was 6% in experiment [2] and 4% in experiment [3]. Also, the outcome in experiment [5], in experiment [6], in experiment [7] and in experiment [8] was inactive.

`CC(=O)c1cccc(S(=O)(=O)NCCCNc2nc3cc(C)cc(C)c3cc2C#N)c1`: the growth inhibition in experiment [1] is 75% (active); in experiment [4], 95% (active). In addition, the values for the inhibition in experiment [2] and in experiment [3] were 11% and 1%, respectively. The outcome in experiment [5], in experiment [6], in experiment [7] and in experiment [8] was inactive.
